{"source": "the supplement of paper PMC4466140"}
{"molecular_target": "ScBbc1", "assay": "SPOT peptide array binding signal intensity (averaged, normalized) (arbitrary units (background-subtracted, floor 0; scale differs between SH3 domains)); higher = stronger binding of the SH3 domain to the peptide", "summary_of_the_method": "(§1)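 SH3 domains from four yeast species were expressed as GST fusions in E. coli BL21(DE3) and purified on glutathione Sepharose. Each was incubated at 10 μg/ml overnight at 4°C in TBS-based blocking buffer on cellulose membranes bearing synthetic 15-mer peptides, in which serines replaced cysteines. Bound protein was detected with anti-GST antibody, an HRP anti-mouse secondary and luminol, then imaged and quantified with Genespotter. The binding signal is the normalized, background-subtracted spot intensity averaged over replicates, in arbitrary units that are not the same from one domain to another.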"}
{"binder": "GDHPKGPPPPPPPPD", "SPOT peptide array binding signal intensity": "≤ 0"}
{"molecular_target": "ScBem1-D1", "assay": "SPOT peptide array binding signal intensity (averaged, normalized) (arbitrary units (background-subtracted, floor 0; scale differs between SH3 domains)); higher = stronger binding of the SH3 domain to the peptide", "summary_of_the_method": "as §1"}
{"binder": "GDHPKGPPPPPPPPD", "SPOT peptide array binding signal intensity": "≤ 0"}
{"molecular_target": "ScBzz1-D1", "assay": "SPOT peptide array binding signal intensity (averaged, normalized) (arbitrary units (background-subtracted, floor 0; scale differs between SH3 domains)); higher = stronger binding of the SH3 domain to the peptide", "summary_of_the_method": "as §1"}
{"binder": "GDHPKGPPPPPPPPD", "SPOT peptide array binding signal intensity": 1030}
{"molecular_target": "ScBzz1-D2", "assay": "SPOT peptide array binding signal intensity (averaged, normalized) (arbitrary units (background-subtracted, floor 0; scale differs between SH3 domains)); higher = stronger binding of the SH3 domain to the peptide", "summary_of_the_method": "as §1"}
{"binder": "GDHPKGPPPPPPPPD", "SPOT peptide array binding signal intensity": "≤ 0"}
{"molecular_target": "ScCyk3", "assay": "SPOT peptide array binding signal intensity (averaged, normalized) (arbitrary units (background-subtracted, floor 0; scale differs between SH3 domains)); higher = stronger binding of the SH3 domain to the peptide", "summary_of_the_method": "as §1"}
{"binder": "GDHPKGPPPPPPPPD", "SPOT peptide array binding signal intensity": "≤ 0"}
{"molecular_target": "ScFus1", "assay": "SPOT peptide array binding signal intensity (averaged, normalized) (arbitrary units (background-subtracted, floor 0; scale differs between SH3 domains)); higher = stronger binding of the SH3 domain to the peptide", "summary_of_the_method": "as §1"}
{"binder": "GDHPKGPPPPPPPPD", "SPOT peptide array binding signal intensity": "≤ 0"}
{"molecular_target": "ScHof1", "assay": "SPOT peptide array binding signal intensity (averaged, normalized) (arbitrary units (background-subtracted, floor 0; scale differs between SH3 domains)); higher = stronger binding of the SH3 domain to the peptide", "summary_of_the_method": "as §1"}
{"binder": "GDHPKGPPPPPPPPD", "SPOT peptide array binding signal intensity": "≤ 0"}
{"molecular_target": "ScHse1", "assay": "SPOT peptide array binding signal intensity (averaged, normalized) (arbitrary units (background-subtracted, floor 0; scale differs between SH3 domains)); higher = stronger binding of the SH3 domain to the peptide", "summary_of_the_method": "as §1"}
{"binder": "GDHPKGPPPPPPPPD", "SPOT peptide array binding signal intensity": 16}
{"molecular_target": "ScLsb1", "assay": "SPOT peptide array binding signal intensity (averaged, normalized) (arbitrary units (background-subtracted, floor 0; scale differs between SH3 domains)); higher = stronger binding of the SH3 domain to the peptide", "summary_of_the_method": "as §1"}
{"binder": "GDHPKGPPPPPPPPD", "SPOT peptide array binding signal intensity": "≤ 0"}
{"molecular_target": "ScLsb2", "assay": "SPOT peptide array binding signal intensity (averaged, normalized) (arbitrary units (background-subtracted, floor 0; scale differs between SH3 domains)); higher = stronger binding of the SH3 domain to the peptide", "summary_of_the_method": "as §1"}
{"binder": "GDHPKGPPPPPPPPD", "SPOT peptide array binding signal intensity": "≤ 0"}
{"molecular_target": "ScLsb3", "assay": "SPOT peptide array binding signal intensity (averaged, normalized) (arbitrary units (background-subtracted, floor 0; scale differs between SH3 domains)); higher = stronger binding of the SH3 domain to the peptide", "summary_of_the_method": "as §1"}
{"binder": "GDHPKGPPPPPPPPD", "SPOT peptide array binding signal intensity": "≤ 0"}
{"molecular_target": "ScLsb4", "assay": "SPOT peptide array binding signal intensity (averaged, normalized) (arbitrary units (background-subtracted, floor 0; scale differs between SH3 domains)); higher = stronger binding of the SH3 domain to the peptide", "summary_of_the_method": "as §1"}
{"binder": "GDHPKGPPPPPPPPD", "SPOT peptide array binding signal intensity": "≤ 0"}
{"molecular_target": "ScMyo3", "assay": "SPOT peptide array binding signal intensity (averaged, normalized) (arbitrary units (background-subtracted, floor 0; scale differs between SH3 domains)); higher = stronger binding of the SH3 domain to the peptide", "summary_of_the_method": "as §1"}
{"binder": "GDHPKGPPPPPPPPD", "SPOT peptide array binding signal intensity": 1170}
{"molecular_target": "ScMyo5", "assay": "SPOT peptide array binding signal intensity (averaged, normalized) (arbitrary units (background-subtracted, floor 0; scale differs between SH3 domains)); higher = stronger binding of the SH3 domain to the peptide", "summary_of_the_method": "as §1"}
{"binder": "GDHPKGPPPPPPPPD", "SPOT peptide array binding signal intensity": 1020}
{"molecular_target": "ScNbp2", "assay": "SPOT peptide array binding signal intensity (averaged, normalized) (arbitrary units (background-subtracted, floor 0; scale differs between SH3 domains)); higher = stronger binding of the SH3 domain to the peptide", "summary_of_the_method": "as §1"}
{"binder": "GDHPKGPPPPPPPPD", "SPOT peptide array binding signal intensity": 3}
{"molecular_target": "ScPex13", "assay": "SPOT peptide array binding signal intensity (averaged, normalized) (arbitrary units (background-subtracted, floor 0; scale differs between SH3 domains)); higher = stronger binding of the SH3 domain to the peptide", "summary_of_the_method": "as §1"}
{"binder": "GDHPKGPPPPPPPPD", "SPOT peptide array binding signal intensity": "7.63e-06"}
{"molecular_target": "ScRvs167", "assay": "SPOT peptide array binding signal intensity (averaged, normalized) (arbitrary units (background-subtracted, floor 0; scale differs between SH3 domains)); higher = stronger binding of the SH3 domain to the peptide", "summary_of_the_method": "as §1"}
{"binder": "GDHPKGPPPPPPPPD", "SPOT peptide array binding signal intensity": "≤ 0"}
{"molecular_target": "ScSho1", "assay": "SPOT peptide array binding signal intensity (averaged, normalized) (arbitrary units (background-subtracted, floor 0; scale differs between SH3 domains)); higher = stronger binding of the SH3 domain to the peptide", "summary_of_the_method": "as §1"}
{"binder": "GDHPKGPPPPPPPPD", "SPOT peptide array binding signal intensity": "≤ 0"}
{"molecular_target": "ScSla1-D1-D2", "assay": "SPOT peptide array binding signal intensity (averaged, normalized) (arbitrary units (background-subtracted, floor 0; scale differs between SH3 domains)); higher = stronger binding of the SH3 domain to the peptide", "summary_of_the_method": "as §1"}
{"binder": "GDHPKGPPPPPPPPD", "SPOT peptide array binding signal intensity": "≤ 0"}
{"molecular_target": "ScSla1-D3", "assay": "SPOT peptide array binding signal intensity (averaged, normalized) (arbitrary units (background-subtracted, floor 0; scale differs between SH3 domains)); higher = stronger binding of the SH3 domain to the peptide", "summary_of_the_method": "as §1"}
{"binder": "GDHPKGPPPPPPPPD", "SPOT peptide array binding signal intensity": "≤ 0"}
{"molecular_target": "SpAbp1-D1", "assay": "SPOT peptide array binding signal intensity (averaged, normalized) (arbitrary units (background-subtracted, floor 0; scale differs between SH3 domains)); higher = stronger binding of the SH3 domain to the peptide", "summary_of_the_method": "as §1"}
{"binder": "GDHPKGPPPPPPPPD", "SPOT peptide array binding signal intensity": "≤ 0"}
{"molecular_target": "SpBbc1", "assay": "SPOT peptide array binding signal intensity (averaged, normalized) (arbitrary units (background-subtracted, floor 0; scale differs between SH3 domains)); higher = stronger binding of the SH3 domain to the peptide", "summary_of_the_method": "as §1"}
{"binder": "GDHPKGPPPPPPPPD", "SPOT peptide array binding signal intensity": "≤ 0"}
{"molecular_target": "SpBzz1-D1", "assay": "SPOT peptide array binding signal intensity (averaged, normalized) (arbitrary units (background-subtracted, floor 0; scale differs between SH3 domains)); higher = stronger binding of the SH3 domain to the peptide", "summary_of_the_method": "as §1"}
{"binder": "GDHPKGPPPPPPPPD", "SPOT peptide array binding signal intensity": 67}
{"molecular_target": "SpBzz1-D2", "assay": "SPOT peptide array binding signal intensity (averaged, normalized) (arbitrary units (background-subtracted, floor 0; scale differs between SH3 domains)); higher = stronger binding of the SH3 domain to the peptide", "summary_of_the_method": "as §1"}
{"binder": "GDHPKGPPPPPPPPD", "SPOT peptide array binding signal intensity": 2}
{"molecular_target": "SpCyk3", "assay": "SPOT peptide array binding signal intensity (averaged, normalized) (arbitrary units (background-subtracted, floor 0; scale differs between SH3 domains)); higher = stronger binding of the SH3 domain to the peptide", "summary_of_the_method": "as §1"}
{"binder": "GDHPKGPPPPPPPPD", "SPOT peptide array binding signal intensity": "≤ 0"}
{"molecular_target": "SpHof1", "assay": "SPOT peptide array binding signal intensity (averaged, normalized) (arbitrary units (background-subtracted, floor 0; scale differs between SH3 domains)); higher = stronger binding of the SH3 domain to the peptide", "summary_of_the_method": "as §1"}
{"binder": "GDHPKGPPPPPPPPD", "SPOT peptide array binding signal intensity": "≤ 0"}
{"molecular_target": "SpHof1-2", "assay": "SPOT peptide array binding signal intensity (averaged, normalized) (arbitrary units (background-subtracted, floor 0; scale differs between SH3 domains)); higher = stronger binding of the SH3 domain to the peptide", "summary_of_the_method": "as §1"}
{"binder": "GDHPKGPPPPPPPPD", "SPOT peptide array binding signal intensity": "≤ 0"}
{"molecular_target": "SpHof1-3", "assay": "SPOT peptide array binding signal intensity (averaged, normalized) (arbitrary units (background-subtracted, floor 0; scale differs between SH3 domains)); higher = stronger binding of the SH3 domain to the peptide", "summary_of_the_method": "as §1"}
{"binder": "GDHPKGPPPPPPPPD", "SPOT peptide array binding signal intensity": "≤ 0"}
{"molecular_target": "SpHse1", "assay": "SPOT peptide array binding signal intensity (averaged, normalized) (arbitrary units (background-subtracted, floor 0; scale differs between SH3 domains)); higher = stronger binding of the SH3 domain to the peptide", "summary_of_the_method": "as §1"}
{"binder": "GDHPKGPPPPPPPPD", "SPOT peptide array binding signal intensity": 1}
{"molecular_target": "SpLsb1", "assay": "SPOT peptide array binding signal intensity (averaged, normalized) (arbitrary units (background-subtracted, floor 0; scale differs between SH3 domains)); higher = stronger binding of the SH3 domain to the peptide", "summary_of_the_method": "as §1"}
{"binder": "GDHPKGPPPPPPPPD", "SPOT peptide array binding signal intensity": "≤ 0"}
{"molecular_target": "SpLsb4", "assay": "SPOT peptide array binding signal intensity (averaged, normalized) (arbitrary units (background-subtracted, floor 0; scale differs between SH3 domains)); higher = stronger binding of the SH3 domain to the peptide", "summary_of_the_method": "as §1"}
{"binder": "GDHPKGPPPPPPPPD", "SPOT peptide array binding signal intensity": "≤ 0"}
{"molecular_target": "SpMyo1", "assay": "SPOT peptide array binding signal intensity (averaged, normalized) (arbitrary units (background-subtracted, floor 0; scale differs between SH3 domains)); higher = stronger binding of the SH3 domain to the peptide", "summary_of_the_method": "as §1"}
{"binder": "GDHPKGPPPPPPPPD", "SPOT peptide array binding signal intensity": 1570}
{"molecular_target": "SpNbp2", "assay": "SPOT peptide array binding signal intensity (averaged, normalized) (arbitrary units (background-subtracted, floor 0; scale differs between SH3 domains)); higher = stronger binding of the SH3 domain to the peptide", "summary_of_the_method": "as §1"}
{"binder": "GDHPKGPPPPPPPPD", "SPOT peptide array binding signal intensity": 18.5}
{"molecular_target": "SpPex13", "assay": "SPOT peptide array binding signal intensity (averaged, normalized) (arbitrary units (background-subtracted, floor 0; scale differs between SH3 domains)); higher = stronger binding of the SH3 domain to the peptide", "summary_of_the_method": "as §1"}
{"binder": "GDHPKGPPPPPPPPD", "SPOT peptide array binding signal intensity": "≤ 0"}
{"molecular_target": "SpRvs167", "assay": "SPOT peptide array binding signal intensity (averaged, normalized) (arbitrary units (background-subtracted, floor 0; scale differs between SH3 domains)); higher = stronger binding of the SH3 domain to the peptide", "summary_of_the_method": "as §1"}
{"binder": "GDHPKGPPPPPPPPD", "SPOT peptide array binding signal intensity": "≤ 0"}
{"molecular_target": "SpSla1-D1-D2", "assay": "SPOT peptide array binding signal intensity (averaged, normalized) (arbitrary units (background-subtracted, floor 0; scale differs between SH3 domains)); higher = stronger binding of the SH3 domain to the peptide", "summary_of_the_method": "as §1"}
{"binder": "GDHPKGPPPPPPPPD", "SPOT peptide array binding signal intensity": "≤ 0"}
{"molecular_target": "SpSla1-D3", "assay": "SPOT peptide array binding signal intensity (averaged, normalized) (arbitrary units (background-subtracted, floor 0; scale differs between SH3 domains)); higher = stronger binding of the SH3 domain to the peptide", "summary_of_the_method": "as §1"}
{"binder": "GDHPKGPPPPPPPPD", "SPOT peptide array binding signal intensity": "≤ 0"}
